Data as given in PubChem BioAssay AID1159580 (chemical genetic matrix, 2015).
“And” between values parts separate entries of the source, which are not always exact repeats. Equal entries are not always repeated. In all, about 5,500 compounds went through this assay and about 2,000 (36%) were called active. Inconclusive results (about 18%) are left out. Rule as the data show it: active = normalized growth mostly below about 0.91 (no sharp cut-off); inconclusive = no clear call, values can overlap the other calls; inactive = mostly above about 0.92. The list shows a part of the results.

Test: chemical genetic growth profiling, strain panel (AID 1159580);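 also: tested at 20 µM; growth read once vehicle control cultures reached saturation at 30 °C; 1 = growth at the plate median or of vehicle wells; lower values mean less growth of the strain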
Conditions: S. cerevisiae deletion strains, growth OD

Measured: normalized growth

COP(=S)(OC)SCn1nnc2ccccc2c1=O
inactive: locus YAL013W, strain DEP1, hits give low values 0.987 | locus YAL021C, strain ccr4, hits give low values 1 | locus YAL026C, strain drs2, hits give low values 1 | locus YAL030W, strain snc1, hits give low values 1.03 | locus YBL061C, strain skt5, hits give low values 1.01 | locus YBR009C, strain hhf1, hits give low values 1 | locus YBR021W, strain FUR4, hits give low values 0.887 | locus YBR023C, strain chs3, hits give low values 0.997 | locus YBR171W, strain sec66, hits give low values 1.01 | locus YBR229C, strain ROT2, hits give low values 0.955 | locus YBR231C, strain swc5, hits give low values 1 | locus YBR279W, strain paf1, hits give low values 0.992 | locus YCL011C, strain gbp2, hits give low values 1 | locus YCL016C, strain dcc1, hits give low values 0.994 | locus YCL029C, strain bik1, hits give low values 0.974 | locus YCL061C, strain MRC1, hits give low values 0.996 | locus YCL069W, strain vba3, hits give low values 1.02 | locus YCR088W, strain abp1, hits give low values 1.02 | locus YDL005C, strain med2, hits give low values 1 | locus YDL035C, strain GPR1, hits give low values 0.921 | locus YDL040C, strain nat1, hits give low values 1.01 | locus YDL074C, strain BRE1, hits give low values 0.9 | locus YDL101C, strain DUN1, hits give low values 0.966 | locus YDL134C, strain PPH21, hits give low values 0.985 | locus YDL185W, strain tfp1, hits give low values 0.948 | locus YDL192W, strain arf1, hits give low values 0.976 | locus YDR001C, strain nth1, hits give low values 1.02 | locus YDR069C, strain doa4, hits give low values 0.96 | locus YDR101C, strain arx1, hits give low values 0.986 | locus YDR137W, strain rgp1, hits give low values 0.985 | locus YDR150W, strain NUM1, hits give low values 0.971 | locus YDR159W, strain sac3, hits give low values 0.927 | locus YDR162C, strain NBP2, hits give low values 0.963 | locus YDR195W, strain ref2 1.06 | locus YDR297W, strain sur2, hits give low values 0.998 | locus YDR318W, strain mcm21, hits give low values 0.972 | locus YDR334W, strain swr1, hits give low values 1.01 | locus YDR335W, strain msn5, hits give low values 1 | locus YDR388W, hits give low values 0.979 | locus YDR392W, strain spt3, hits give low values 1.03 | locus YDR502C, strain sam2, hits give low values 0.98 | locus YEL003W, strain gim4, hits give low values 0.984 | locus YEL037C, strain rad23, hits give low values 1.01 | locus YEL061C, strain CIN8 (second series), hits give low values 1.01 | locus YEL061C, strain CIN8, hits give low values 0.985 | locus YER015W, strain faa2, hits give low values 1 | locus YER016W, strain bim1, hits give low values 1.02 | locus YER110C, hits give low values 0.97 | locus YER111C, strain swi4, hits give low values 0.996 | locus YER155C, strain BEM2 (second series), hits give low values 0.999 | locus YER155C, strain BEM2, hits give low values 0.993 | locus YER167W, strain BCK2, hits give low values 0.989 | locus YFR010W, strain ubp6, hits give low values 0.98 | locus YGL078C, strain dbp3, hits give low values 0.997 | locus YGL086W, strain mad1, hits give low values 0.992 | locus YGL167C, strain pmr1, hits give low values 0.992 | locus YGL173C, strain kem1, hits give low values 1 | locus YGL227W, strain vid30, hits give low values 0.997 | locus YGL240W, strain doc1, hits give low values 0.904 | locus YGL248W, strain PDE1, hits give low values 0.953 | locus YGL253W, strain hxk2, hits give low values 0.993 | locus YGR078C, strain PAC10, hits give low values 0.953 | locus YGR135W, strain pre9, hits give low values 0.969 | locus YGR229C, strain SMI1, hits give low values 0.956 | locus YGR252W, strain gcn5, hits give low values 0.824 | locus YHR013C, strain ard1, hits give low values 0.913 | locus YHR027C, strain rpn1, hits give low values 1.02 | locus YHR030C, strain SLT2, hits give low values 0.973 and 0.958 | locus YHR079C, strain IRE1 (second series), hits give low values 0.983 | locus YHR079C, strain IRE1, hits give low values 0.979 | locus YHR094C, strain hxt1, hits give low values 0.99 | locus YHR129C, strain ARP1, hits give low values 0.967 | locus YHR142W, strain chs7, hits give low values 0.987 | locus YHR200W, strain rpn10, hits give low values 0.99 | locus YIL066C, strain RNR3, hits give low values 0.935 | locus YIL073C, strain SPO22, hits give low values 0.963 | locus YIL125W, strain kgd1, hits give low values 0.979 | locus YIR030C, strain dcg1, hits give low values 0.992 | locus YJL092W, strain hpr5, hits give low values 1.01 | locus YJL095W, strain BCK1 (second series), hits give low values 1 | locus YJL095W, strain BCK1, hits give low values 0.974 and 0.949 | locus YJL115W, strain asf1, hits give low values 0.991 | locus YJL129C, strain trk1, hits give low values 1.02 | locus YJL134W, strain LCB3, hits give low values 0.979 | locus YJL154C, strain vps35, hits give low values 1.02 | locus YJL164C, strain tpk1, hits give low values 0.984 | locus YJL166W, strain qcr8, hits give low values 1.01 | locus YJL168C, strain set2, hits give low values 0.982 | locus YJL187C, strain SWE1 (second series), hits give low values 0.977 | locus YJL187C, strain SWE1, hits give low values 1.01 | locus YJR043C, strain POL32, hits give low values 0.953 | locus YJR066W, strain TOR1, hits give low values 0.905
